In PubChem BioAssay (EPA / NIEHS):
The source made the active and inactive calls. How the source made its calls: active means hit-call score of the fitted dose curve at least 0.9, where 1 is the maximum; inactive means score below 0.9.

Experiments:
Details in all cases: mRNA level, 48 h; actives raise or lower the signal
[1] = read-out: Apolipoprotein A-V (APOA5) gene, APOA5 (gene 116519); experiment: LTEA_HepaRG_APOA5: Life Technologies and Expression Analysis (LTEA) Assay for Apolipoprotein A-V (APOA5) gene using HepaRG (AID 2283474)
Procedure, shortened: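 Differentiated human HepaRG cells were exposed in duplicate for 48 h to eight half-log concentrations from 100 uM in 0.5% DMSO. APOA5 mRNA was quantified by TaqMan qRT-PCR, normalized to ACTB, GAPDH and POLR2A, and fitted bidirectionally against DMSO.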

[2] = read-out: Apoptosis regulator Bcl-2 (Homo sapiens) (UniProt P10415); experiment: LTEA_HepaRG_BCL2: Life Technologies and Expression Analysis (LTEA) Assay for Bcl-2 gene using HepaRG (AID 2283475)
Procedure, shortened: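 Differentiated HepaRG cells in serum-free induction medium were exposed for 48 h to eight half-log concentrations up to 100 uM in 0.5% DMSO, in duplicate. BCL2 mRNA was quantified by TaqMan qRT-PCR normalised to ACTB, GAPDH and POLR2A, with bidirectional fitting versus DMSO.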

[3] = read-out: Bcl-2 (BID) gene, BID (gene 637); experiment: LTEA_HepaRG_BID: Life Technologies and Expression Analysis (LTEA) Assay for Bcl-2 (BID) gene using HepaRG (AID 2283476)
Procedure, shortened: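 Differentiated HepaRG cells in serum-free induction medium were exposed in duplicate for 48 h to eight half-log concentrations up to 100 uM in 0.5% DMSO. BID mRNA was quantified by qRT-PCR, normalized to ACTB, GAPDH and POLR2A.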

Caspase-3 (Homo sapiens) = Caspase-3 (Homo sapiens) (UniProt P42574); experiment: LTEA_HepaRG_CASP3: Life Technologies and Expression Analysis (LTEA) Assay for cysteine-aspartic acid protease (CASP3) using HepaRG (AID 2283477)
Caspase-3 (Homo sapiens), sequence (P42574 whole entry, looked up): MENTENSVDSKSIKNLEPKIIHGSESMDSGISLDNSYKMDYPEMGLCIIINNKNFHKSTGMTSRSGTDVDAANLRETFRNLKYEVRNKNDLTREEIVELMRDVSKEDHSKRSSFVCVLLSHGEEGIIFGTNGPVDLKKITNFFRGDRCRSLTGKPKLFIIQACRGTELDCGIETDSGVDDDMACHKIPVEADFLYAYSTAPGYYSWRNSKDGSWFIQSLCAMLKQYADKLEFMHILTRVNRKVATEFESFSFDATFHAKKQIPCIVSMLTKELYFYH
Procedure, shortened: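 Differentiated human HepaRG cells in serum-free induction medium were exposed 48 h to 8-point half-log concentrations from 100 uM (0.5% DMSO vehicle). CASP3 mRNA was measured by qRT-PCR, normalised to ACTB, GAPDH and POLR2A, with bidirectional fitting against DMSO.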

[4] = read-out: Cytochrome P450 (CYP24A1), CYP24A1 (gene 1591); experiment: LTEA_HepaRG_CYP24A1: Life Technologies and Expression Analysis (LTEA) Assay for Cytochrome P450 (CYP24A1) using HepaRG (AID 2283478)
Procedure, shortened: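 Differentiated HepaRG cells, pre-cultured 48 h, were exposed in duplicate for 48 h in serum-free induction medium to 8 half-log concentrations (top 100 uM, 0.5% DMSO). CYP24A1 mRNA was quantified by TaqMan qRT-PCR, normalized to ACTB/GAPDH/POLR2A, fitted bidirectionally versus DMSO.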

[5] = read-out: cysteine-aspartic acid protease (CASP8), CASP8 (gene 841); experiment: LTEA_HepaRG_CASP8: Life Technologies and Expression Analysis (LTEA) Assay for cysteine-aspartic acid protease (CASP8) using HepaRG (AID 2283480)
Procedure, shortened: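 Differentiated human HepaRG cells, plated 48 h then switched to serum-free induction medium, were exposed in duplicate for 48 h to 8 half-log concentrations up to 100 uM in 0.5% DMSO. CASP8 mRNA was quantified by qRT-PCR, normalized to ACTB/GAPDH/POLR2A.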

[6] = read-out: Cytochrome P450 (CYP2B6), CYP2B6 (gene 1555); experiment: LTEA_HepaRG_CYP2B6: Life Technologies and Expression Analysis (LTEA) Assay for Cytochrome P450 (CYP2B6) using HepaRG (AID 2283481)
Procedure, shortened: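 Differentiated HepaRG cells, serum-free induction medium, exposed 48 h in duplicate to 8-point half-log concentrations from 100 uM in 0.5% DMSO. CYP2B6 mRNA by qRT-PCR, normalized to ACTB, GAPDH, POLR2A; bidirectional fit versus DMSO.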

[7] = read-out: Cytochrome P450 2C19 (Homo sapiens) (UniProt P33261); experiment: LTEA_HepaRG_CYP2C19: Life Technologies and Expression Analysis (LTEA) Assay for CYP2C19 using HepaRG (AID 2283482)
Procedure, shortened: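 Differentiated human HepaRG cells were exposed for 48 h in serum-free induction medium to 8 concentrations (top 100 uM, half-log steps, 0.5% DMSO). CYP2C19 mRNA was measured by qRT-PCR, normalized to ACTB/GAPDH/POLR2A, and fitted bidirectionally against DMSO.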

CYP2C8 (gene 1558) = experiment: LTEA_HepaRG_CYP2C8: Life Technologies and Expression Analysis (LTEA) Assay for CYP2C8 using HepaRG (AID 2283483)
Procedure, shortened: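 Differentiated human HepaRG cells were exposed for 48 h in serum-free induction medium to eight half-log concentrations up to 100 uM in 0.5% DMSO, in duplicate. CYP2C8 mRNA was measured by TaqMan qRT-PCR, normalized to ACTB, GAPDH and POLR2A, and fitted bidirectionally against DMSO.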

[8] = read-out: Cytochrome P450 (CYP1A2), CYP1A2 (gene 1544); experiment: LTEA_HepaRG_CYP1A2: Life Technologies and Expression Analysis (LTEA) Assay for Cytochrome P450 (CYP1A2) using HepaRG (AID 2283479)
Procedure, shortened: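 Differentiated human HepaRG cells in serum-free induction medium were exposed in duplicate for 48 h to 8-point half-log concentrations up to 100 uM in 0.5% DMSO. CYP1A2 mRNA measured by qRT-PCR, normalized to ACTB, GAPDH, POLR2A; bidirectional fit vs DMSO.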

Measured: AC50

Cytochrome P450 2C19 (Homo sapiens), sequence (P33261 whole entry, looked up): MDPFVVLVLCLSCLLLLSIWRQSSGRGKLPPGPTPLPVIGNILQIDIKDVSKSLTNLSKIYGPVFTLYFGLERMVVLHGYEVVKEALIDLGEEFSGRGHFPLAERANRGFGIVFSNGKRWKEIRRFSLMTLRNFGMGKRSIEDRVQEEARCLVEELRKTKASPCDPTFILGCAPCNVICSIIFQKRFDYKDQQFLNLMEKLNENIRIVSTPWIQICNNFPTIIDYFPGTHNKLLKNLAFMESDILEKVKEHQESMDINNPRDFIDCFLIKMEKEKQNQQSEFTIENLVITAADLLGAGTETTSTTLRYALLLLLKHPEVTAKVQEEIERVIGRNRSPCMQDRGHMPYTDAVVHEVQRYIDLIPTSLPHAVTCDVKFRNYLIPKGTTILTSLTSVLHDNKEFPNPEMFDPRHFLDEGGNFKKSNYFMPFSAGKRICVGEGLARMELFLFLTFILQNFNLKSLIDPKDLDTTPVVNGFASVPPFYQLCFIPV
Apoptosis regulator Bcl-2 (Homo sapiens), sequence (P10415 whole entry, looked up): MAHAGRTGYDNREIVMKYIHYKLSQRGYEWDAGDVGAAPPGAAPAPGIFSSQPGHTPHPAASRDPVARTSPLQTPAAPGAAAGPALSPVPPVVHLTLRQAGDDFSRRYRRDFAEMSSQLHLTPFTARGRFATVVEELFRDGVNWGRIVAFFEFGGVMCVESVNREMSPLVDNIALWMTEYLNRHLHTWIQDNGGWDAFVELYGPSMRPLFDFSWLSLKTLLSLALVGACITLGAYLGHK

Cc1nc(-c2ccccn2)ncc1C(=O)Nn1cc(C)c2cc(F)ccc21
inactive: [2] | [3] | Caspase-3 (Homo sapiens) | [4] | [5] | CYP2C8 (gene 1558)
active: [1] 80.6 µM | [6] 0.168 µM | [7] 1.02 µM

O=C1CN(N=Cc2ccc([N+](=O)[O-])o2)C(=O)N1
active: [2] 80.7 µM | [6] 50 µM | CYP2C8 (gene 1558) 50 µM
inactive: [3] | Caspase-3 (Homo sapiens) | [4] | [8] | [5] | [7]

CNC(C)=O
inactive: [2] | [3] | Caspase-3 (Homo sapiens) | [5] | [6] | [7] | CYP2C8 (gene 1558)

CCCCN1C(=O)[C@@H]([C@H](O)C2CCCCC2)NC(=O)C12CCN(Cc1ccc(Oc3ccc(C(=O)O)cc3)cc1)CC2
active: [2] 12.7 µM | Caspase-3 (Homo sapiens) 2.23 µM | [8] 2.06 µM | [5] 3.02 µM | [6] 1.94 µM | [7] 2.02 µM | CYP2C8 (gene 1558) 3.24 µM
inactive: [3]

CC(=O)c1ccccc1
inactive: [2] | [3] | Caspase-3 (Homo sapiens) | [4] | [5] | [6] | [7] | CYP2C8 (gene 1558)

CCCCC(CC)C(=O)OCCOCCOCCOC(=O)C(CC)CCCC (stereo not given)
inactive: [2] | [3] | Caspase-3 (Homo sapiens) | [5] | [6] | [7] | CYP2C8 (gene 1558)

O=S1(=O)CCCO1
inactive: [2] | [3] | Caspase-3 (Homo sapiens) | [8] | [5] | [6] | [7] | CYP2C8 (gene 1558)

Cc1ncc([C@@H](CCCCCCc2ccc3c(n2)NCCC3)CC(=O)O)cn1
inactive: [2] | [3] | Caspase-3 (Homo sapiens) | [5] | [6] | [7] | CYP2C8 (gene 1558)

O=C(O)c1cccc(C[C@@H]2COc3ccc(OCc4nc5cc(F)ccc5s4)cc3[C@@H]2O)c1
inactive: [2] | [3] | Caspase-3 (Homo sapiens) | [8] | [5]
active: [6] 92 µM | [7] 83.9 µM | CYP2C8 (gene 1558) 84.2 µM

NC(=O)N(O)[C@@H]1COc2cc(OCc3ccccc3)ccc21
active: [6] 16.2 µM
inactive: [2] | [3] | Caspase-3 (Homo sapiens) | [4] | [5] | [7] | CYP2C8 (gene 1558)

OC[C@H]1O[C@@H]2O[C@H]3[C@H](O)[C@@H](O)[C@@H](O[C@H]4[C@H](O)[C@@H](O)[C@@H](O[C@H]5[C@H](O)[C@@H](O)[C@@H](O[C@H]6[C@H](O)[C@@H](O)[C@@H](O[C@H]7[C@H](O)[C@@H](O)[C@@H](O[C@H]1[C@H](O)[C@H]2O)O[C@@H]7CO)O[C@@H]6CO)O[C@@H]5CO)O[C@@H]4CO)O[C@@H]3CO
inactive: [2] | [3] | Caspase-3 (Homo sapiens) | [8] | [5] | [6] | [7] | CYP2C8 (gene 1558)

CCc1cccc(CC)c1N
inactive: [2] | [3] | Caspase-3 (Homo sapiens) | [5] | [7] | CYP2C8 (gene 1558)
active: [6] 6.35 µM

OC(CCl)CCl
inactive: [2] | [3] | Caspase-3 (Homo sapiens) | [5] | [6] | [7] | CYP2C8 (gene 1558)

OC(Cn1cncn1)(Cn1cncn1)c1ccc(F)cc1F
active: [6] 27.1 µM
inactive: [2] | [3] | Caspase-3 (Homo sapiens) | [5] | [7] | CYP2C8 (gene 1558)

CCn1nc(C)c2c1C(=O)NCC(c1ccc(O)cc1)=N2
active: [6] 32.9 µM
inactive: [2] | [3] | Caspase-3 (Homo sapiens) | [4] | [5] | [7] | CYP2C8 (gene 1558)

CCOC(N)=O
inactive: [2] | [3] | Caspase-3 (Homo sapiens) | [4] | [5] | [6] | [7] | CYP2C8 (gene 1558)

CCCCOC(=O)c1ccccc1
active: [6] 50 µM
inactive: [2] | [3] | Caspase-3 (Homo sapiens) | [8] | [5] | [7] | CYP2C8 (gene 1558)

OCc1ccccc1
inactive: [2] | [3] | Caspase-3 (Homo sapiens) | [4] | [5] | [6] | [7] | CYP2C8 (gene 1558)

CC1(C)C(=O)N(Cl)C(=O)N1Cl
inactive: [2] | [3] | Caspase-3 (Homo sapiens) | [5] | [6] | [7] | CYP2C8 (gene 1558)

c1ccc2c(c1)-c1cccc3c1c-2cc1ccccc13
inactive: [3] | [6]
active: [2] 6 µM | Caspase-3 (Homo sapiens) 13.5 µM | [7] 17.2 µM | CYP2C8 (gene 1558) 17.3 µM

Cc1nccn1-c1ccc(Sc2cccc(C3(C(N)=O)CCOCC3)c2)cc1
active: [2] 7.26 µM | Caspase-3 (Homo sapiens) 2.48 µM | [8] 18.6 µM | [5] 28.1 µM | [6] 9.76 µM | [7] 10.7 µM | CYP2C8 (gene 1558) 12.6 µM
inactive: [3]

c1ccc2ncccc2c1
active: [6] 50 µM | CYP2C8 (gene 1558) 36.2 µM
inactive: [2] | [3] | Caspase-3 (Homo sapiens) | [4] | [5] | [7]

CCCCCOC(C)=O
inactive: [2] | [3] | Caspase-3 (Homo sapiens) | [8] | [5] | [6] | [7] | CYP2C8 (gene 1558)

c1ccc(C(O[C@@H]2CCCN(CCc3ccc4c(c3)OCO4)C2)c2ccccc2)cc1
active: [2] 73.2 µM | [3] 91 µM | Caspase-3 (Homo sapiens) 76.7 µM | [8] 12.2 µM | [5] 78.6 µM | [6] 72 µM | [7] 79 µM | CYP2C8 (gene 1558) 77.1 µM

Cn1c(=O)c2[nH]cnc2n(C)c1=O
inactive: [2] | Caspase-3 (Homo sapiens) | [5] | [6] | [7] | CYP2C8 (gene 1558)
active: [3] 0.312 µM

O=S(=O)(O)c1ccc(N=Nc2c(O)ccc3cc(S(=O)(=O)O)ccc23)cc1
inactive: [2] | [3] | Caspase-3 (Homo sapiens) | [5] | [7] | CYP2C8 (gene 1558)
active: [6] 22.9 µM

O=c1[nH]cnc2c1ncn2[C@H]1CC[C@@H](CO)O1
inactive: [2] | [3] | Caspase-3 (Homo sapiens) | [4] | [5] | [6] | [7] | CYP2C8 (gene 1558)

NNC(=O)c1ccncc1
active: [6] 10.4 µM
inactive: [2] | [3] | Caspase-3 (Homo sapiens) | [4] | [8] | [5] | [7] | CYP2C8 (gene 1558)

CCCCCCCC1CCC(=O)O1 (stereo not given)
inactive: [2] | [3] | Caspase-3 (Homo sapiens) | [5]

CCCCCCCCN(C)C
inactive: [2] | [3] | Caspase-3 (Homo sapiens) | [5] | [6] | [7] | CYP2C8 (gene 1558)

Cc1ccc(S(=O)(=O)NC(=O)NN2CCCCCC2)cc1
inactive: [2] | [3] | Caspase-3 (Homo sapiens) | [5]

CCCc1ccccc1
inactive: [2] | [3] | Caspase-3 (Homo sapiens) | [4] | [5] | [6] | [7] | CYP2C8 (gene 1558)

CCCCCCCC/C=C\CCCCCCCC(=O)OC[C@@H](O)[C@H]1OC[C@H](O)[C@H]1O
inactive: [2] | [3] | Caspase-3 (Homo sapiens) | [5] | [6] | [7] | CYP2C8 (gene 1558)

COc1cc2c(c(OC)c1OC)-c1ccc(OC)c(=O)cc1[C@@H](NC(C)=O)CC2
active: [6] 0.0986 µM | CYP2C8 (gene 1558) 0.0951 µM
inactive: [2] | [3] | Caspase-3 (Homo sapiens) | [4] | [5]

C[C@]12C=CC(=O)C=C1CC[C@H]1[C@@H]3C[C@@H](O)[C@](O)(C(=O)CO)[C@@]3(C)C[C@H](O)[C@@]12F
inactive: [2] | [3] | Caspase-3 (Homo sapiens) | [5] | [6] | CYP2C8 (gene 1558)

OCC(CO)(CO)CO
inactive: [2] | [3] | Caspase-3 (Homo sapiens) | [8] | [5] | [6] | [7] | CYP2C8 (gene 1558)

COS(C)(=O)=O
inactive: [2] | [3] | Caspase-3 (Homo sapiens) | [8] | [5] | [6] | [7] | CYP2C8 (gene 1558)
